{
  "source": "the supplement of paper PMC8183993",
  "note": "Values joined by “and” are separate entries in the source; they are usually repeats but may differ in a detail not shown here. Equal values may be shown once. Where a name gives a salt, the structure may show the parent alone. ± gives the standard deviation of the averaged measurements. In all, about 3,200 compounds were measured (“nuclei count (viability) relative to DMSO”: median about 99, lowest 2% from about 16 on). The entries come from a sample that favours the lowest values as a whole.",
  "data": [
    {"tested_on": "U2OS", "assay": "nuclei count (viability) relative to DMSO (% of DMSO); higher = more viable cells", "details": "10 µM; 24 h", "description": "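Primary image-based screen in U2OS cells: compounds at 10 uM for 24 h, then a 1 h o-propargyl-puromycin (OPP) pulse, click labelling, and high-throughput microscopy. Mean cytoplasmic OPP intensity and nuclei count were normalised to DMSO wells within each plate (DMSO = 100) and averaged over triplicate plates.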", "values": [
      {"smiles": "CN(C(=O)c1ccc(F)cc1C(F)(F)F)C1CCN(c2nnc(-c3ccnn3C)c3ccccc23)CC1", "nuclei count": 101},
      {"smiles": "C1=N/C2=N/c3ccc(OCCN4CCCC4)c(c3)COC/C=C/COCc3cccc(c3)C(=C1)N2", "note": "[Pacritinib (SB1518)]", "nuclei count": 16.7},
      {"smiles": "Cn1c(CNc2ccc(C(=N)N)cc2)nc2cc(C(=O)N(CCC(=O)O)c3ccccn3)ccc21", "note": "[BIBR 953 (Dabigatran etexilate, Pradaxa)]", "nuclei count": 108},
      {"smiles": "N=C(N)NC(=N)Nc1ccccc1", "note": "[1-Phenylbiguanide hydrochloride]", "nuclei count": 95.6},
      {"smiles": "Cn1cc(C2=C(c3ccc(Cl)cc3Cl)C(=O)NC2=O)c2ccccc21", "nuclei count": "94.8 and 92.7"},
      {"smiles": "Cn1cc(C2=C(c3cn(CCCSC(=N)N)c4ccccc34)C(=O)NC2=O)c2ccccc21", "note": "[Ro 31-8220 Mesylate]", "nuclei count": 29.7},
      {"smiles": "Cn1cc(C2=C(c3cn(CCCSC(=N)N)c4ccccc34)C(=O)NC2=O)c2ccccc21", "note": "[Ro 31-8220 mesylate]", "nuclei count": 10.6},
      {"smiles": "CN(C)CCCn1cc(C2=C(c3c[nH]c4ccccc34)C(=O)NC2=O)c2ccccc21", "nuclei count": "55.6 and 47.3"},
      {"smiles": "O=C(O)CCC/C=C\\C[C@@H]1CO[C@H](C(F)(F)F)O[C@@H]1c1ccccc1O", "nuclei count": 102},
      {"smiles": "O=C(O)CNC(=O)C(CS)Cc1ccccc1", "note": "(racemic) [DL-Thiorphan]", "nuclei count": 113},
      {"smiles": "CNC(C)C1CCC(N)C(OC2C(N)CC(N)C(OC3OCC(C)(O)C(NC)C3O)C2O)O1", "note": "(centres undefined) [Gentamycin sulfate (Gentacycol)]", "nuclei count": 79.5},
      {"smiles": "CC(C)c1noc(N2CCC(COc3ccc(-c4ccc(S(C)(=O)=O)cc4)nc3)CC2)n1", "nuclei count": 109},
      {"smiles": "C=C(NC(=O)C(=C)NC(=O)c1csc(C2=N[C@@H]3c4csc(n4)[C@H]4NC(=O)c5csc(n5)[C@H]([C@](C)(O)[C@@H](C)O)NC(=O)[C@H]5CSC(=N5)/C(=C/C)NC(=O)[C@H]([C@@H](C)O)NC(=O)c5csc(n5)[C@]3(CC2)NC(=O)[C@H](C)NC(=O)C(=C)NC(=O)[C@H](C)NC(=O)[C@H]([C@@H](C)CC)N[C@@H]2C=Cc3c([C@H](C)O)cc(nc3[C@H]2O)C(=O)O[C@@H]4C)n1)C(N)=O", "note": "[Thiostrepton]", "nuclei count": 16.2},
      {"smiles": "CC(=O)OC[C@H]1O[C@@H]([S-])[C@H](OC(C)=O)[C@@H](OC(C)=O)[C@@H]1OC(C)=O.CCP(CC)CC.[Au+]", "note": "[Auranofin]", "nuclei count": 13.4},
      {"smiles": "CCN(C(=O)CO)[C@H]1CN(/C(=N\\C#N)Nc2cccc(OC(F)F)c2)N=C1c1ccc(Cl)c(Cl)c1", "nuclei count": 111},
      {"smiles": "CN1CCN(c2nc(C3=C(c4c[nH]c5ccccc45)C(=O)NC3=O)c3ccccc3n2)CC1", "note": "[Sotrastaurin (AEB071)]", "nuclei count": "95.2 ± 3.4"},
      {"smiles": "O=C(/C=C/c1ccc(O)cc1)CC(=O)/C=C/c1ccc(O)cc1", "note": "[bis-demethoxycurcumin]", "nuclei count": 93.2},
      {"smiles": "CC(=O)NCC(=O)N1[C@@H]2CC[C@H]1c1ccc(Nc3ncc(C(F)(F)F)c(NC4CCC4)n3)cc12", "nuclei count": 16.4},
      {"smiles": "C=CC(=O)Nc1cccc(Nc2nc(Nc3ccc(NC4CN(CCF)C4)cc3OC)ncc2C(F)(F)F)c1", "nuclei count": 20.7},
      {"smiles": "C=CC(=O)Nc1cccc(Nc2nc(Nc3ccc(N4CCN(C(C)=O)CC4)cc3OC)ncc2C(F)(F)F)c1", "nuclei count": 57.6},
      {"smiles": "COc1ccc(Br)cc1S(=O)(=O)NC(=O)/C=C/c1ccccc1Cc1ccc2ccccc2c1", "nuclei count": 104},
      {"smiles": "O=C1c2ccccc2-c2nc3nonc3nc21", "nuclei count": 44},
      {"smiles": "CCCCCCCCc1ccc(-c2ccc(C(=O)O)cc2)cc1", "nuclei count": 108},
      {"smiles": "CCCCCCCc1ccc(CCc2cccc(O)c2C(=O)O)cc1", "nuclei count": 7.35},
      {"smiles": "CCCCCCCCc1ccc(CCC(N)(CO)CO)cc1", "note": "[Fingolimod (FTY720)]", "nuclei count": "18.9 ± 0.71"},
      {"smiles": "CC(C)=CCC/C(C)=C/CC/C(C)=C/CSCC(=O)O", "note": "[Farnesylthioacetic acid]", "nuclei count": 97.9},
      {"smiles": "C1COC(NC(C2CC2)C2CC2)=N1", "note": "[Rilmenidine hemifumarate]", "nuclei count": 103},
      {"smiles": "C1COC(NC(C2CC2)C2CC2)=N1", "note": "[Rilmenidine]", "nuclei count": 93.6},
      {"smiles": "CC(C)(C)c1ccc(S(=O)(=O)/C=C/C#N)cc1", "nuclei count": 43.7},
      {"smiles": "COc1cc([C@@H]2c3cc4c(cc3[C@@H](O[C@@H]3O[C@@H]5CO[C@@H](C)O[C@H]5[C@H](O)[C@H]3O)[C@H]3COC(=O)[C@H]23)OCO4)cc(OC)c1O", "note": "[Etoposide (VP-16)]", "nuclei count": 50.9},
      {"smiles": "COc1cc([C@@H]2c3cc4c(cc3[C@@H](O[C@@H]3O[C@@H]5CO[C@@H](C)O[C@H]5[C@H](O)[C@H]3O)[C@H]3COC(=O)[C@H]23)OCO4)cc(OC)c1O", "note": "[Etoposide]", "nuclei count": "44.3 ± 2"},
      {"smiles": "COc1cc([C@@H]2c3cc4c(cc3[C@@H](O[C@@H]3O[C@@H]5CO[C@@H](c6cccs6)O[C@H]5[C@H](O)[C@H]3O)[C@H]3COC(=O)[C@H]23)OCO4)cc(OC)c1O", "note": "[Teniposide (Vumon)]", "nuclei count": 15.5},
      {"smiles": "CC[C@H](CO)Nc1nc(Nc2cccc(-c3ccccn3)c2)c2ncn(C(C)C)c2n1", "note": "[(R)-DRF053 dihydrochloride]", "nuclei count": 76.2},
      {"smiles": "CC(Oc1ccc(O)cc1)(P(=O)(O)O)P(=O)(O)O", "nuclei count": "105 ± 0.12"},
      {"smiles": "CO[C@@H]1[C@H](O)[C@@H](CO)O[C@H]1n1cnc2c(NC3CCCCC3)ncnc21", "nuclei count": 102},
      {"smiles": "COCC[n+]1c2c(n(Cc3cnccn3)c1C)C(=O)c1ccccc1C2=O", "nuclei count": 14.1},
      {"smiles": "CC(=O)NNC(=O)N1Cc2ccccc2Oc2ccc(Cl)cc21", "nuclei count": 94.3},
      {"smiles": "OCc1ccc(O[C@@H]2O[C@H](CO)[C@@H](O)[C@H](O)[C@H]2O)cc1", "note": "[Gastrodin (Gastrodine)]", "nuclei count": 94.5},
      {"smiles": "CCN(CC)CCOc1ccc(Cc2ccccc2)cc1", "note": "[DPPE fumarate]", "nuclei count": 101},
      {"smiles": "CCN(CC)CCOc1ccc(Nc2ncc3cc(-c4c(Cl)cccc4Cl)c(=O)n(C)c3n2)cc1", "nuclei count": 7.54},
      {"smiles": "CSc1cccc(Nc2ncc3cc(-c4c(Cl)cccc4Cl)c(=O)n(C)c3n2)c1", "nuclei count": 72.2},
      {"smiles": "Cc1ccc(CC2(O)CCN(CCOc3ccc(O)cc3)CC2)cc1", "nuclei count": 87.3},
      {"smiles": "COc1ccc(CCC(=O)c2c(O)cc(O[C@@H]3O[C@H](CO)[C@@H](O)[C@H](O)[C@H]3O[C@@H]3O[C@@H](C)[C@H](O)[C@@H](O)[C@H]3O)cc2O)cc1O", "note": "[Neohesperidin dihydrochalcone (Nhdc)]", "nuclei count": 98.7},
      {"smiles": "COC(=O)[C@]12CCC(C)(C)C[C@H]1[C@H]1C(=O)C=C3[C@@]4(C)C=C(C#N)C(=O)C(C)(C)[C@@H]4CC[C@@]3(C)[C@]1(C)CC2", "note": "[Bardoxolone Methyl]", "nuclei count": 4.35},
      {"smiles": "C[C@]12CC[C@@H](O)C[C@@H]1CC[C@@H]1[C@@H]2CC[C@]2(C)C=CC[C@@H]12", "note": "[3a, 5a-Androstenol]", "nuclei count": 90.5},
      {"smiles": "Cc1ccc(NC(=O)c2ccc(CN3CC[C@H](N(C)C)C3)c(C(F)(F)F)c2)cc1Nc1nccc(-c2cncnc2)n1", "note": "[Bafetinib (INNO-406)]", "nuclei count": 77.9},
      {"smiles": "Cc1ccc(NC(=O)c2ccc(CN3CCN(C)CC3)cc2)cc1Nc1nccc(-c2cccnc2)n1", "note": "[Imatinib mesylate]", "nuclei count": "93.1 ± 2.5"},
      {"smiles": "Cc1ccc(NC(=O)c2ccc(CN3CCN(C)CC3)cc2)cc1Nc1nc(-c2cccnc2)cs1", "note": "[Masitinib (AB1010)]", "nuclei count": 90.7},
      {"smiles": "Cc1ccc(C(=O)Nc2ccc(CN3CCN(C)CC3)c(C(F)(F)F)c2)cc1C#Cc1cnc2[nH]ncc2c1", "note": "[GZD824 Dimesylate]", "nuclei count": 14.1},
      {"smiles": "Cc1ccc(NC(=O)c2ccc(CN3CCN(C)CC3)cc2)cc1Nc1nccc(-c2cccnc2)n1", "note": "[Imatinib Mesylate]", "nuclei count": 96.8},
      {"smiles": "Cc1ccc(NC(=O)c2ccc(CN3CCN(C)CC3)cc2)cc1Nc1nccc(-c2cccnc2)n1", "note": "[Imatinib]", "nuclei count": 101},
      {"smiles": "Cc1ccc(NC(=O)c2ccc(CN3CCN(C)CC3)cc2)cc1Nc1nccc(-c2cccnc2)n1", "note": "[Imatinib (STI571)]", "nuclei count": 99.1},
      {"smiles": "Cc1ccc(C(=O)Nc2ccc(CN3CCN(C)CC3)c(C(F)(F)F)c2)cc1C#Cc1cnc2cccnn12", "nuclei count": 16.3},
      {"smiles": "CCNC(=O)Nc1ccc(-c2nc3c(c(N4CCOC[C@@H]4C)n2)CCN(C2COC2)C3)cc1", "nuclei count": "75.4 ± 5.5"},
      {"smiles": "O=C(O)[C@]1(Cc2cccc(Nc3nccs3)n2)CC[C@@H](Oc2cccc(Cl)c2F)CC1", "nuclei count": "77.7 ± 2.7"},
      {"smiles": "CC(C1=C(CCN(C)C)Cc2ccccc21)c1ccccn1", "note": "(stereo in doubt) [(S)-(+)-Dimethindene maleate]", "nuclei count": 101},
      {"smiles": "CCNC(=O)c1cc2c(-c3cc(OCCN4CCCC4)c(Cl)cc3Cl)nc(N)nc2s1", "nuclei count": 67},
      {"smiles": "NC(=O)N1c2ccccc2CC(O)c2ccccc21", "note": "(centres undefined) [Licarbazepine]", "nuclei count": 104},
      {"smiles": "CCNc1nc(Nc2cc(F)c(C(=O)N3CCOCC3)cc2OC)ncc1C(F)(F)F", "nuclei count": 96.2},
      {"smiles": "COc1ccc(-n2[nH]c3c4c(ncc3c2=O)CCCCC4)cc1", "nuclei count": 99.9},
      {"smiles": "O=C(O)c1cc(O)ccc1O", "note": "[Gentisic acid]", "nuclei count": 103},
      {"smiles": "COc1ccc2[nH]c(-c3ccccc3)c(CCNC(C)=O)c2c1", "note": "[2-Phenylmelatonin]", "nuclei count": 84.5},
      {"smiles": "N[C@@H](CSC(c1ccccc1)(c1ccccc1)c1ccccc1)C(=O)O", "note": "[S-Trityl-L-cysteine]", "nuclei count": 95},
      {"smiles": "C=CCn1c(=O)c2cnc(Nc3ccc(N4CCN(C)CC4)cc3)nc2n1-c1cccc(C(C)(C)O)n1", "nuclei count": 25.1},
      {"smiles": "CS(=O)(=O)c1cccc(CNc2nc(Nc3ccc4c(c3)CCC(=O)N4)ncc2C(F)(F)F)c1", "nuclei count": "45.9 ± 3.2"},
      {"smiles": "C=CC(=O)Nc1cccc(Nc2nc(Nc3ccc(OCCOC)cc3)ncc2F)c1", "nuclei count": 34.7},
      {"smiles": "CNC(=O)c1nn(C)c2c1C(C)(C)Cc1cnc(Nc3ccc(N4CCN(C)CC4)cc3)nc1-2", "nuclei count": "54.8 and 36.4"},
      {"smiles": "Cc1cnc(Nc2ccc(OCCN3CCCC3)cc2)nc1Nc1cccc(S(=O)(=O)NC(C)(C)C)c1", "nuclei count": "7.48 and 5.57"},
      {"smiles": "Cc1cnc(Nc2ccc(N3CCN(C)CC3)cc2)nc1Nc1cccc(S(=O)(=O)NC(C)(C)C)c1", "nuclei count": 5.44},
      {"smiles": "Oc1cc2c(cc1O)[C@@H]1c3ccc(O)c(O)c3OC[C@]1(O)C2", "note": "[Hematoxylin (Hydroxybrazilin)]", "nuclei count": 86},
      {"smiles": "Cc1nn(C)c2nc(NNC(=O)Nc3cc(Cl)nc(Cl)c3)cc(C(C)C)c12", "nuclei count": 106},
      {"smiles": "COC(=O)C1=C(C)NC(C)=C([N+](=O)[O-])[C@H]1c1ccccc1C(F)(F)F", "nuclei count": 99.5},
      {"smiles": "O=C(c1ccc(Cl)cc1Cl)n1nnc2ccccc21", "nuclei count": 83.2},
      {"smiles": "COc1cc(OC)c(/C=C/S(=O)(=O)Cc2ccc(OC)c(NCC(=O)O)c2)c(OC)c1", "nuclei count": "16.3 ± 1.4"}
    ]}
  ]
}
